According to PMC7862700, “An all-to-all approach to the identification of sequence-specific readers for epigenetic DNA modifications on cytosine”:

Key:
Assay in all cases: DAPPL (digital affinity profiling via proximity ligation, sequencing); 10 mM Tris-HCl pH 7.5, 50 mM NaCl, 1 mM DTT, 4% glycerol, room temperature, 30 min; GST-TFs on glutathione beads, 16-mer random dsDNA library, 0.1% formaldehyde crosslink after washing; high values mean tight binding
Conditions in all cases: protein: recombinant; tags: N-terminal GST; dsDNA, one strand shown
[1] = target: T1, FLI1 (Homo sapiens, UniProt Q01543 1-452)
T1 sequence: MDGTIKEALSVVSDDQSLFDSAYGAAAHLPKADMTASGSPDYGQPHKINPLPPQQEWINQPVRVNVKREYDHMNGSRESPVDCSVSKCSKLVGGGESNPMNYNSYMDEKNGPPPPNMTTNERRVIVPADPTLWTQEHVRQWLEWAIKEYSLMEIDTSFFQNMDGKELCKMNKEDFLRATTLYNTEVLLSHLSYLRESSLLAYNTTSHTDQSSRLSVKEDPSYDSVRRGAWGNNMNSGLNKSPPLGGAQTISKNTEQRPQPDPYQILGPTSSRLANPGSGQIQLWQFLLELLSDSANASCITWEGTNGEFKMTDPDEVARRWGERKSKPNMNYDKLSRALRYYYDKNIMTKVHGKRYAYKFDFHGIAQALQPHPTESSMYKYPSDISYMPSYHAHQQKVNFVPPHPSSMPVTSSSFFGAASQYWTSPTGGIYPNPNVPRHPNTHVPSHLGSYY
In short: (§1)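 Pools were built from human transcription factors expressed in yeast as GST fusions, captured on glutathione beads and DNA-barcoded, along with a tag-only sample. Incubation with 200 nmole of a 16-mer random double-stranded DNA library lasted 30 min at room temperature in Tris/NaCl/DTT/glycerol buffer, and was followed by washing, 0.1% formaldehyde crosslinking, proximity ligation, PCR amplification and Illumina NextSeq500 sequencing. Binding signal is the quotient of each hexamer's read frequency for a factor and its frequency for the tag-only sample.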

[2] = target: T2, ELK1 (Homo sapiens, UniProt P19419 1-428)
T2 sequence: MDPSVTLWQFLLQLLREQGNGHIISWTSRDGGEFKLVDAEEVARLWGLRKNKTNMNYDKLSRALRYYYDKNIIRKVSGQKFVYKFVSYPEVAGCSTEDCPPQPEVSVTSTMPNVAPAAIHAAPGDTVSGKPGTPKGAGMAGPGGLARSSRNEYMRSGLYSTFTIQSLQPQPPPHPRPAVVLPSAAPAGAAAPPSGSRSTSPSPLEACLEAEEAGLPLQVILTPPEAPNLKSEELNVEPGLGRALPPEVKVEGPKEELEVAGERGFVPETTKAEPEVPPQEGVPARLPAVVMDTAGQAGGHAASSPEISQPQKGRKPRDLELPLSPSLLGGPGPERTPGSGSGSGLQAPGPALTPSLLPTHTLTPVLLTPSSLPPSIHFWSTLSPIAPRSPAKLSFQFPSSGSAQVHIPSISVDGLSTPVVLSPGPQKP
In short: as §1

[3] = target: T3, GABPA (Homo sapiens, UniProt Q06546 1-454)
T3 sequence: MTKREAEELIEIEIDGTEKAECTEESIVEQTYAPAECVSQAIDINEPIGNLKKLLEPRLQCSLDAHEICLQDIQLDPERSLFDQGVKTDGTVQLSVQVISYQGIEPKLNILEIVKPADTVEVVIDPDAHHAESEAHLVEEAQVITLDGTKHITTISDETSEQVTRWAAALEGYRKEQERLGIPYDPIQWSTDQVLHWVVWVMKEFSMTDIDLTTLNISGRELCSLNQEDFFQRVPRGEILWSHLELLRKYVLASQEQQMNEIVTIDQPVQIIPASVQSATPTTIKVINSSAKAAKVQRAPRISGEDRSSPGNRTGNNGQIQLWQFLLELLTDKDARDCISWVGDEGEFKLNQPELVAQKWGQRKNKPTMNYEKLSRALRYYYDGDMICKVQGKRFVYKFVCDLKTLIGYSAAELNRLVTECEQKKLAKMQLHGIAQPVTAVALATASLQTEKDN
In short: as §1

[4] = target: T4, ERG (Homo sapiens, UniProt P11308 1-479)
T4 sequence: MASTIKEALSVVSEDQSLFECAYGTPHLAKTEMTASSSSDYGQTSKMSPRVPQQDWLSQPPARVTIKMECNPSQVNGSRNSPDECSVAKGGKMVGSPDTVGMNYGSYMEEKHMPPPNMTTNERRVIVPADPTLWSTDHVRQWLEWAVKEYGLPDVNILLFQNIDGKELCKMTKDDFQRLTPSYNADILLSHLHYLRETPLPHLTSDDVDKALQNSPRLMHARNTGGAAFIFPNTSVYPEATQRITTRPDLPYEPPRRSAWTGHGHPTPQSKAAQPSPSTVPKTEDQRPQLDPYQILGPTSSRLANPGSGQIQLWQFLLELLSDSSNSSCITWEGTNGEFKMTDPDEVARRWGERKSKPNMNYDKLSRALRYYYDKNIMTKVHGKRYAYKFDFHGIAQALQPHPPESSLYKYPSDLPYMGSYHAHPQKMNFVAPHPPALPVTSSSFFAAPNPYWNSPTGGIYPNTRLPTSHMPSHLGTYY
In short: as §1

[5] = target: ELF1 (Homo sapiens, UniProt P32519 1-619)
ELF1, sequence (P32519 whole entry): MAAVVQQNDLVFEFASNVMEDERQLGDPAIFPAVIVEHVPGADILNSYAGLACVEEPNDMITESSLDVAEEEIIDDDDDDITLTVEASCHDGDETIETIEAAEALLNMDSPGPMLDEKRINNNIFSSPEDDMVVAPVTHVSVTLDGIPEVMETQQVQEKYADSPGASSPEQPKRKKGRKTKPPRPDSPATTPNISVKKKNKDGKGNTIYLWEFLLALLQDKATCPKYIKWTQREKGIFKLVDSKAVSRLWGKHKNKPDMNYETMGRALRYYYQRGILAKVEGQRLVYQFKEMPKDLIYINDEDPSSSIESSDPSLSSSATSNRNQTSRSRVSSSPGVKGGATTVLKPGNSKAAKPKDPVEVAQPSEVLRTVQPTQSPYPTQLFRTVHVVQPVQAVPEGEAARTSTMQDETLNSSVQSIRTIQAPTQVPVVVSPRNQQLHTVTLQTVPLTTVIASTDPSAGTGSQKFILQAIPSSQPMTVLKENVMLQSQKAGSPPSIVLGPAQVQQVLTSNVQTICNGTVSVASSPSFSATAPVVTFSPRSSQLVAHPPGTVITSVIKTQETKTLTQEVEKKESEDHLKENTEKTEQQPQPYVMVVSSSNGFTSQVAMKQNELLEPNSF
In short: as §1

[6] = target: T5, EHF (Homo sapiens, UniProt Q9NZC4 1-300)
T5 sequence: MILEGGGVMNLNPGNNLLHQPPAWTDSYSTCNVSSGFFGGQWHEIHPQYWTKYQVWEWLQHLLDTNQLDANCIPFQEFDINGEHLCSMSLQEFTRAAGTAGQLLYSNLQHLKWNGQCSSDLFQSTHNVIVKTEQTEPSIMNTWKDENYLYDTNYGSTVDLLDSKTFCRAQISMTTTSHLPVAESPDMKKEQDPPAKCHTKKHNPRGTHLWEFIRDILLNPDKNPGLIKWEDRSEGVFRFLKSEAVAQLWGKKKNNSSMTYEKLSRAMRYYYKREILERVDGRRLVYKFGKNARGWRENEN
In short: as §1

[7] = target: SPI1 (Homo sapiens, UniProt P17947 1-270)
In short: as §1

[8] = target: SPIB (Homo sapiens, UniProt Q01892 1-262)
SPIB, sequence (Q01892 whole entry): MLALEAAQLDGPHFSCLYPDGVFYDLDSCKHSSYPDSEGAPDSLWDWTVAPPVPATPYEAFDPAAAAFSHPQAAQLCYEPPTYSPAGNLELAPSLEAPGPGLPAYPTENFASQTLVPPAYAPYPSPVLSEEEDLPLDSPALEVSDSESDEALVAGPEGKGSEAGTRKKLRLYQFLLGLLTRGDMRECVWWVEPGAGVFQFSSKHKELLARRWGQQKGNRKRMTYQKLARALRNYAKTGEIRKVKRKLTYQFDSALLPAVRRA
In short: as §1

[9] = target: T6, ELK3 (Homo sapiens, UniProt P41970 1-407)
T6 sequence: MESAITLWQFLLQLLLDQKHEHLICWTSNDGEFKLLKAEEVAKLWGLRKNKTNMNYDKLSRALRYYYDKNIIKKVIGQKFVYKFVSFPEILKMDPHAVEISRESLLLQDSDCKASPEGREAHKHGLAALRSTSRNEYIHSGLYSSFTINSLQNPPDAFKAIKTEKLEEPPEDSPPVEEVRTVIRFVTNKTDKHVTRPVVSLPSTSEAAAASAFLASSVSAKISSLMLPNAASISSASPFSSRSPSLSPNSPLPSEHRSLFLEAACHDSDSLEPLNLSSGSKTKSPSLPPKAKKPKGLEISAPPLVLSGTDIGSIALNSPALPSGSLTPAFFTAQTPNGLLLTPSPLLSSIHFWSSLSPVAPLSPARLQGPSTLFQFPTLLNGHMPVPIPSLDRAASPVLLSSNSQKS
In short: as §1

| Sequence | binding signal [1] | binding signal [2] | binding signal [3] | binding signal [4] | binding signal [5] | binding signal [6] | binding signal [7] | binding signal [8] | binding signal [9] |
| --- | --- | --- | --- | --- | --- | --- | --- | --- | --- |
| TACTTA | 1.17 fold enrichment (6-mer frequency, TF over GST control) | 1.18 fold enrichment (6-mer frequency, TF over GST control) | 1.15 fold enrichment (6-mer frequency, TF over GST control) | 1.16 fold enrichment (6-mer frequency, TF over GST control) | 1.22 fold enrichment (6-mer frequency, TF over GST control) | 1.33 fold enrichment (6-mer frequency, TF over GST control) | 1.21 fold enrichment (6-mer frequency, TF over GST control) | 1.15 fold enrichment (6-mer frequency, TF over GST control) | 1.42 fold enrichment (6-mer frequency, TF over GST control) |
| AAAAGA | 1.11 fold enrichment (6-mer frequency, TF over GST control) | 1.19 fold enrichment (6-mer frequency, TF over GST control) | 1.19 fold enrichment (6-mer frequency, TF over GST control) | 1.06 fold enrichment (6-mer frequency, TF over GST control) | 1.06 fold enrichment (6-mer frequency, TF over GST control) | 1.2 fold enrichment (6-mer frequency, TF over GST control) | 1.5 fold enrichment (6-mer frequency, TF over GST control) | 1.26 fold enrichment (6-mer frequency, TF over GST control) | 1.11 fold enrichment (6-mer frequency, TF over GST control) |
| TGCTTG | 1.31 fold enrichment (6-mer frequency, TF over GST control) | 1.15 fold enrichment (6-mer frequency, TF over GST control) | 1.11 fold enrichment (6-mer frequency, TF over GST control) | 1.15 fold enrichment (6-mer frequency, TF over GST control) | 1.18 fold enrichment (6-mer frequency, TF over GST control) | 1.31 fold enrichment (6-mer frequency, TF over GST control) | 1.17 fold enrichment (6-mer frequency, TF over GST control) | 1.2 fold enrichment (6-mer frequency, TF over GST control) | 1.11 fold enrichment (6-mer frequency, TF over GST control) |
| ACGAAC | 1.11 fold enrichment (6-mer frequency, TF over GST control) | 1.15 fold enrichment (6-mer frequency, TF over GST control) | 1.19 fold enrichment (6-mer frequency, TF over GST control) | 1.15 fold enrichment (6-mer frequency, TF over GST control) | 1.24 fold enrichment (6-mer frequency, TF over GST control) | 1.12 fold enrichment (6-mer frequency, TF over GST control) | 1.1 fold enrichment (6-mer frequency, TF over GST control) | 1.22 fold enrichment (6-mer frequency, TF over GST control) | 1.13 fold enrichment (6-mer frequency, TF over GST control) |
| TTTCTG | 1.4 fold enrichment (6-mer frequency, TF over GST control) | 1.35 fold enrichment (6-mer frequency, TF over GST control) | 1.36 fold enrichment (6-mer frequency, TF over GST control) | 1.33 fold enrichment (6-mer frequency, TF over GST control) | 1.34 fold enrichment (6-mer frequency, TF over GST control) | 1.38 fold enrichment (6-mer frequency, TF over GST control) | 1.42 fold enrichment (6-mer frequency, TF over GST control) | 1.3 fold enrichment (6-mer frequency, TF over GST control) | 1.46 fold enrichment (6-mer frequency, TF over GST control) |
| ACAAGC | 1.1 fold enrichment (6-mer frequency, TF over GST control) | 1.11 fold enrichment (6-mer frequency, TF over GST control) | 1.09 fold enrichment (6-mer frequency, TF over GST control) | 1.08 fold enrichment (6-mer frequency, TF over GST control) | 1.1 fold enrichment (6-mer frequency, TF over GST control) | 1.08 fold enrichment (6-mer frequency, TF over GST control) | 1.04 fold enrichment (6-mer frequency, TF over GST control) | 1.12 fold enrichment (6-mer frequency, TF over GST control) | 1.16 fold enrichment (6-mer frequency, TF over GST control) |
| TATAGA | 1.02 fold enrichment (6-mer frequency, TF over GST control) | 1.07 fold enrichment (6-mer frequency, TF over GST control) | 1.12 fold enrichment (6-mer frequency, TF over GST control) | 1 fold enrichment (6-mer frequency, TF over GST control) | 1.13 fold enrichment (6-mer frequency, TF over GST control) | 1.07 fold enrichment (6-mer frequency, TF over GST control) | 1.13 fold enrichment (6-mer frequency, TF over GST control) | 1.07 fold enrichment (6-mer frequency, TF over GST control) | 1.14 fold enrichment (6-mer frequency, TF over GST control) |
